Here are results for 5 compounds from PubChem BioAssay.

Records with an inconclusive call do not appear. Activity calls are given as the source filed them.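 Rule for the calls, unless noted: active = binding below the plate cutoff, the plate median minus 3 SD, with a reading above zero; inconclusive = below the plate cutoff but reading exactly zero; inactive = the rest.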

The nature of assay [1]: yeast TOR pathway RPL19A-GFP modulators, primary screen, cell-based, S. cerevisiae, multiplex flow cytometry (AID 1862; in the data active = percent of DMSO control GFP below about 86%;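 note: lower values mimic rapamycin by blocking the RPL19A rise seen in DMSO cells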). The following applies: S. cerevisiae RPL19A-GFP strain, flow cytometry fluorescence, 3 h; at 10 µM; stronger effect = lower value. In general terms: A flow cytometer gives signals particle by particle.
Assay [2] is described as follows: modulators of MEP2-GFP levels in yeast, primary screen, S. cerevisiae, multiplex flow cytometry (AID 1867;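 active = GFP response, as percent of the DMSO control, above the screen-wide mean plus 3 SD, about 139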;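 note: median GFP channel fluorescence of barcode-gated MEP2-GFP cells measured by flow cytometry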). The note with it: S. cerevisiae MEP2-GFP strain, 3 h, at 10 µM, stronger effect = higher value, 100% means same as DMSO wells.
Assay [3] in a line: modulators of CIT2-GFP expression in yeast, primary screen, S. cerevisiae, GFP fusion, multiplex flow cytometry (AID 1870;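 active = percent response above a set limit, the screen-wide mean plus 3 SD, cut at about 130% in these data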;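 note: barcoded CIT2-GFP strain pooled with four other GFP strains with rapamycin as positive control; median GFP fluorescence per well over plate mean of DMSO wells so 100% = DMSO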). The following applies: 3 h, at 10 µM, stronger effect = higher value.
Assay [4] is described as follows: modulators of LAP4-GFP expression in yeast, primary screen, S. cerevisiae, multiplex flow cytometry (AID 1873;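 active = GFP signal, as percent of the solvent control, above the screen mean plus 3 SD, about 149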). The note with it: 3 h, at 10 µM, stronger effect = higher value.
Assay [5] in a line: modulators of AGP1-GFP expression in yeast TOR pathway, primary screen, cell-based, multiplex flow cytometry, S. cerevisiae (AID 1887;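 active = GFP signal above the screen-wide mean plus 3 SD, that is over about 124.5% of the solvent control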;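 note: AGP1-GFP fusion strain of S. cerevisiae within a five-strain barcoded multiplex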). The note with it: 3 h, at 10 µM, stronger effect = higher value.
Assay [6] can be described thus: inhibitors of CD8+ T cell-vesicle binding, pilot screen, LFA-1/ICAM-1 modulator project, MLPCN validation set, flow cytometry (AID 2523;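 active = response below a set limit, under 55% cells CD8-positive and vesicle-bound, and CD8 cells' 90th-percentile brightness under 279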;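 for vesicle binding response: mean PE anti-B7-1 fluorescence of CD8+ cells relative to row control; 100% = QL9-loaded vesicles with DMSO vehicle in the same plate row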). The following applies: 2C mouse CD8+ T cells, at 7 µM, stronger effect = lower value; double positive events: measured here: CD8+/vesicle+ event percentage.
For assay [7], the target named is Integrin beta-1 (Homo sapiens) + Integrin alpha-4 (Homo sapiens) (UniProt P13612+P05556). The experiment in a line: inhibition of HUTS-21 binding to VLA-4, pilot screen, VLA-4 allosteric modulator project, U937 cells, HUTS-21 mAb, flow cytometry, validation set (AID 2674;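 active = inhibition above 50%, about 3 SD of the validation set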;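 note: antibody binding induced by the VLA-4 ligand LDV present at three times its Kd; 0% = LDV ligand with antibody and no compound and 100% = antibody without LDV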). The following applies: HUTS-21 LIBS mAb binding, at 6.7 µM, stronger effect = higher value, binding induced by LDV ligand.

Assay [8] is described as follows: superoxide lowering in aged yeast cells, pilot screen, validation compound set (AID 2706;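 active = superoxide response below 65% of plate, a cut near 3 SD across the whole screen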;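 note: yeast exposed to compound for one week at 30 degrees C before staining; 100% = mean of all compound wells on the same plate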). The following applies: S. cerevisiae aging, superoxide DHE fluorescence; at 10 µM; stronger effect = lower value.
The target of assay [9] is Beta-adrenergic receptor kinase 1 (Homo sapiens) (UniProt P25098). The experiment in a line: GRK2 binders displacing RNA aptamer, biochemical, validation, human GRK2, bead flow cytometry (AID 488806;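 active = aptamer binding inhibition above 30%, about 3 SD of noise from non-fluorescent compounds; inactive = inhibition at or below 30%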). The note with it: bead-bound GRK2, FAM-aptamer displacement, at 10 µM, stronger effect = higher value.
Assay [10] deals with Beta-2 adrenergic receptor (Homo sapiens) (UniProt P07550). The experiment in a line: beta2AR agonists driving receptor internalization, pilot screen, cell-based, FAP fluorogen, flow cytometry, validation set (AID 504459;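 active = percent response above 42, roughly 3 SD of non-fluorescent test compounds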;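 note: agonist-driven loss of surface beta2AR via internalization measured by FAP dye flow cytometry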). The note with it: Am2.2-beta2AR cells, FAP surface receptor flow cytometry; at 10 µM; stronger effect = higher value.
In assay [11] the target is AP-2 complex subunit beta (Homo sapiens) (UniProt P63010). Put plainly: inhibitors of arrestin peptide binding to AP2, pilot screen, biochemical, validation set, GST-AP2 beads, flow cytometry (AID 504541;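 active = inhibition above 54%, about 3 SD of non-fluorescent compounds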;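 note: AP2 carries R879A mutation and is captured from E. coli lysate; bead-bound FITC arrestin peptide fluorescence measuring arrestin peptide binding to AP2; 0% = DMSO wells and 100% = excess unlabeled arrestin peptide control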). The note with it: FITC arrestin peptide, at 10 µM, stronger effect = higher value, AP2 beta2 appendage fragment, R879A mutant.
Assay [12] can be described thus: yeast V-ATPase proton transport modulators, S. cerevisiae, pHLuorin, HTS validation (AID 504600; in the data active = response above about 15%;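 note: plate controls were DMSO for no effect and reference compound for full effect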). The note with it: S. cerevisiae pHLuorin cytosolic pH, at 10 µM, stronger effect = higher value.
Assay [13] deals with anti-desmoglein-3 scFv antibody binding to human DSG3. The experiment in a line: inhibitors of anti-DSG3 scFv binding to DSG3, pilot screen, biochemical, validation compound set, bead-based, flow cytometry (AID 588368).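 Note: signal is the median channel fluorescence of bead-bound GFP antibody.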 The following applies: Protein G beads, DSG3-Fc, scFv-GFP binding, at 10 µM, stronger effect = lower value.
The nature of assay [14]: inhibitors of fungal efflux pumps CDR1, CDR2, MDR1, pilot screen, validation compound set, multiplex, phenotypic (AID 588506;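 active = efflux inhibition above 0.42, the validation set average plus 4 SD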;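 note: Nile Red retained in cells so higher fluorescence means more efflux inhibition; 0 = negative control wells and 1 = enniatin B 25 µM full block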). The note with it: S. cerevisiae pump-expressing triplex, Nile Red efflux flow cytometry; at 10 µM; stronger effect = higher value; the pumps come from Candida albicans.
The target in assay [15] is ATP-binding cassette sub-family B member 6 (Homo sapiens) (UniProt Q9NP58). The experiment in a line: ABCB6 transporter inhibitors, pilot screen, K562-ABCB6 cells, flow cytometry, validation set (AID 588550;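 active = inhibition above the screen-wide mean plus 3 SD, about 51%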;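 note: 0% = DMSO wells and 100% = benzethonium chloride 70 µM positive control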). The following applies: K562-ABCB6 porphyrin accumulation, 1 h, at 10 µM, stronger effect = higher value.
The nature of assay [16]: promoters of myeloid differentiation in arrested cells, primary screen, cell-based, GFP/MAC1 double positive, flow cytometry, validation set (AID 588685;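 active = differentiation response of at least 50%, scaled between solvent and reference control, from cells with both markers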;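 note: compound exposure lasts four days before antibody staining and flow analysis; 0% = DMSO wells and 100% = 5 µM fulvestrant positive control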). The note with it: ER-HoxA9 marrow cells, stronger effect = higher value, normalized: vehicle 0, fulvestrant 100.

Sequence of Integrin beta-1 (Homo sapiens) + Integrin alpha-4 (Homo sapiens) (P05556 whole entry, looked up): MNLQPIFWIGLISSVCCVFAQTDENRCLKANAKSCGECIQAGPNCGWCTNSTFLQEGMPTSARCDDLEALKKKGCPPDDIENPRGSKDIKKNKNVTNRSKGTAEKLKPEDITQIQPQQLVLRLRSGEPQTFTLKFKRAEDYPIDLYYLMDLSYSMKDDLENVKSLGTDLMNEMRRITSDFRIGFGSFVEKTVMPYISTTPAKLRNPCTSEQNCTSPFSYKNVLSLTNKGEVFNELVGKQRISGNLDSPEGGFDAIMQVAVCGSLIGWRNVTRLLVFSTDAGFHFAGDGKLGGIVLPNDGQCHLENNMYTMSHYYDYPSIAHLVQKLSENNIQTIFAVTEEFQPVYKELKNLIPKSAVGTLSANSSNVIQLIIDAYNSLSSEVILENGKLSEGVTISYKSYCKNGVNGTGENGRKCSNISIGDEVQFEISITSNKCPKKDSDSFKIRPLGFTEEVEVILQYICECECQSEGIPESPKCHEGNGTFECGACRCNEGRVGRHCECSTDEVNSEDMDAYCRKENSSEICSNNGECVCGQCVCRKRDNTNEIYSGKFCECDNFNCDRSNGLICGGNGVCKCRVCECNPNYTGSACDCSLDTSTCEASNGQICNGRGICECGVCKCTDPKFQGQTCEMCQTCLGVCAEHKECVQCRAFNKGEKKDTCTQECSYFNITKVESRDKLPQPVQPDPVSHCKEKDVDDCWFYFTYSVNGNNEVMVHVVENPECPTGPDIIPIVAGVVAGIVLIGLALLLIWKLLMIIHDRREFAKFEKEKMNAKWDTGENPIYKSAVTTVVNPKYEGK
Sequence of Integrin beta-1 (Homo sapiens) + Integrin alpha-4 (Homo sapiens) (P13612 whole entry, looked up): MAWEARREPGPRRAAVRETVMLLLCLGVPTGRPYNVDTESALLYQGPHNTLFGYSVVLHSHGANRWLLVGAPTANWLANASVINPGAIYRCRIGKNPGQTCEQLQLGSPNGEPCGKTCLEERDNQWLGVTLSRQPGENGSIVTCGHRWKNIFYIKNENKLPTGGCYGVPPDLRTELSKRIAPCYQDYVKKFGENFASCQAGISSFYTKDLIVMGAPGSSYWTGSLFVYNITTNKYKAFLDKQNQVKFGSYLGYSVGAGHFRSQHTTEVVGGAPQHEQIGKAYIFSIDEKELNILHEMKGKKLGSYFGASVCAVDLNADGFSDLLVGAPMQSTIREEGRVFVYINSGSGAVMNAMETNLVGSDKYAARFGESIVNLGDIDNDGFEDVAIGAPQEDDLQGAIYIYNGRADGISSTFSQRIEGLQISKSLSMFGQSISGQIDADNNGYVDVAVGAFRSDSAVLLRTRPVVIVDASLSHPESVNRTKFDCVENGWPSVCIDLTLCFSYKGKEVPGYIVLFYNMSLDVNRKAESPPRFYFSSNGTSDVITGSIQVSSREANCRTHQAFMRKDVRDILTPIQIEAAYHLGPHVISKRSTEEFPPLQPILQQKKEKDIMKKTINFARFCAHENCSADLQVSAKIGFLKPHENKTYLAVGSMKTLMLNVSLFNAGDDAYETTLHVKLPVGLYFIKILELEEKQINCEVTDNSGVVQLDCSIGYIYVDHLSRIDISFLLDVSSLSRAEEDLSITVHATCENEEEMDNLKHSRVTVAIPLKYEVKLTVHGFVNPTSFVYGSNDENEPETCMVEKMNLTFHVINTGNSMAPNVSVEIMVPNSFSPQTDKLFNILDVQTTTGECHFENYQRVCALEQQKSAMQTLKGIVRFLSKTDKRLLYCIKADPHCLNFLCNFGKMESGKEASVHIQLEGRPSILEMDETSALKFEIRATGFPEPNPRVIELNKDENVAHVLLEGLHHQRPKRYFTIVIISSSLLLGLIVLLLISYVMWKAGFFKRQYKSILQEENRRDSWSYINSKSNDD
Sequence of Beta-adrenergic receptor kinase 1 (Homo sapiens) (P25098 whole entry, looked up): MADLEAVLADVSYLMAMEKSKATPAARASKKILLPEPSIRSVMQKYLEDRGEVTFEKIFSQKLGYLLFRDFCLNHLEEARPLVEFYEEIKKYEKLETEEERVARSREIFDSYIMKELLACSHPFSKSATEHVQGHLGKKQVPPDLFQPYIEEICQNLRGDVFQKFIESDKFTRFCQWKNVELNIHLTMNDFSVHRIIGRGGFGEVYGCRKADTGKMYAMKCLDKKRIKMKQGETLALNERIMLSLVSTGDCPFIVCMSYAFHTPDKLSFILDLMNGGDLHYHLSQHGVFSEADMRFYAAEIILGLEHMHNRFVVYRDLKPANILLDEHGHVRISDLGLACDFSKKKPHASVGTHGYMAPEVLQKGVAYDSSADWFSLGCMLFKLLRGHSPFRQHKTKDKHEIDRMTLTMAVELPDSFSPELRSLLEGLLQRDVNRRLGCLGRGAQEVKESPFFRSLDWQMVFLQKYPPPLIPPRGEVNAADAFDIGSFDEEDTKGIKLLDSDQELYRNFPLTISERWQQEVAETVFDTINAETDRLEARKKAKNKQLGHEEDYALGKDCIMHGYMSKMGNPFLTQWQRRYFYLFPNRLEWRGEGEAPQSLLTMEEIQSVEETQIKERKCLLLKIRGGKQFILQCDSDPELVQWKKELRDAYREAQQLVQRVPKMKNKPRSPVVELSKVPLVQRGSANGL
Sequence of Beta-2 adrenergic receptor (Homo sapiens) (P07550 whole entry, looked up): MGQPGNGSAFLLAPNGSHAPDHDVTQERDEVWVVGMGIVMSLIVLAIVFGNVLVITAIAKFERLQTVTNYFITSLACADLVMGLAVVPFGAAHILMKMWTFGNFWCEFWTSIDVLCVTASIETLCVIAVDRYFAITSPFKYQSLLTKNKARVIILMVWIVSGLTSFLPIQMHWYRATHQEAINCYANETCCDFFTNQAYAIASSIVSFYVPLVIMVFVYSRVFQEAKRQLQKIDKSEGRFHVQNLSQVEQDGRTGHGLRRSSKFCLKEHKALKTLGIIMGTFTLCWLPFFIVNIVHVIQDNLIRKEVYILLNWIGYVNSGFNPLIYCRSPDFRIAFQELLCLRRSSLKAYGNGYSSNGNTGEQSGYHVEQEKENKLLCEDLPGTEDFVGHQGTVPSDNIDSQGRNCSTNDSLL
Sequence of AP-2 complex subunit beta (Homo sapiens) (P63010 whole entry, looked up, the tested form may be a part, one chain of several): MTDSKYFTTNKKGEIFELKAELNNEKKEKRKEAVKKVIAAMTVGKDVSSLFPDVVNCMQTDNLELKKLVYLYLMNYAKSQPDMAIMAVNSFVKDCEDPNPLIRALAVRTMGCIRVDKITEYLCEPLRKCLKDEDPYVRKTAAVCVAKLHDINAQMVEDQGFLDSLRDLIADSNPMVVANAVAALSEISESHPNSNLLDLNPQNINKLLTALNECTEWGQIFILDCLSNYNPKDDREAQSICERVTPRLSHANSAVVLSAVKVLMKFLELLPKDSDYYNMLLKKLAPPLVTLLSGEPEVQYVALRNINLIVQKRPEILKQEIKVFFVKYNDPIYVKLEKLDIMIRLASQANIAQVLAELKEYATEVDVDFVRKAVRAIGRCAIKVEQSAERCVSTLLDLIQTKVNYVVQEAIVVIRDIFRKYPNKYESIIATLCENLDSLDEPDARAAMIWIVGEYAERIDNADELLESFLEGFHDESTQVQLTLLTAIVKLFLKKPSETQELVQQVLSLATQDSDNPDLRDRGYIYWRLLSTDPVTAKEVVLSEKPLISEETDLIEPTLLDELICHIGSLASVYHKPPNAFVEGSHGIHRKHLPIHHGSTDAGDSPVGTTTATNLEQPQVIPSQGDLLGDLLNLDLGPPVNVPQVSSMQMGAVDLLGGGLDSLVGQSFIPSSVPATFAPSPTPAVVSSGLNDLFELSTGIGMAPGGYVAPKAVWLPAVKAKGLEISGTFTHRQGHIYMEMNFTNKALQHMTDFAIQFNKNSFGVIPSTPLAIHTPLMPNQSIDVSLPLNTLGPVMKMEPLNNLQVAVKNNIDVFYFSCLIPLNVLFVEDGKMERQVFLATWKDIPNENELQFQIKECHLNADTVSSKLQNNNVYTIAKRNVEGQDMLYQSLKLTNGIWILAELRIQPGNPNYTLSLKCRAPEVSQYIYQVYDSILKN
Sequence of ATP-binding cassette sub-family B member 6 (Homo sapiens) (Q9NP58 whole entry, looked up): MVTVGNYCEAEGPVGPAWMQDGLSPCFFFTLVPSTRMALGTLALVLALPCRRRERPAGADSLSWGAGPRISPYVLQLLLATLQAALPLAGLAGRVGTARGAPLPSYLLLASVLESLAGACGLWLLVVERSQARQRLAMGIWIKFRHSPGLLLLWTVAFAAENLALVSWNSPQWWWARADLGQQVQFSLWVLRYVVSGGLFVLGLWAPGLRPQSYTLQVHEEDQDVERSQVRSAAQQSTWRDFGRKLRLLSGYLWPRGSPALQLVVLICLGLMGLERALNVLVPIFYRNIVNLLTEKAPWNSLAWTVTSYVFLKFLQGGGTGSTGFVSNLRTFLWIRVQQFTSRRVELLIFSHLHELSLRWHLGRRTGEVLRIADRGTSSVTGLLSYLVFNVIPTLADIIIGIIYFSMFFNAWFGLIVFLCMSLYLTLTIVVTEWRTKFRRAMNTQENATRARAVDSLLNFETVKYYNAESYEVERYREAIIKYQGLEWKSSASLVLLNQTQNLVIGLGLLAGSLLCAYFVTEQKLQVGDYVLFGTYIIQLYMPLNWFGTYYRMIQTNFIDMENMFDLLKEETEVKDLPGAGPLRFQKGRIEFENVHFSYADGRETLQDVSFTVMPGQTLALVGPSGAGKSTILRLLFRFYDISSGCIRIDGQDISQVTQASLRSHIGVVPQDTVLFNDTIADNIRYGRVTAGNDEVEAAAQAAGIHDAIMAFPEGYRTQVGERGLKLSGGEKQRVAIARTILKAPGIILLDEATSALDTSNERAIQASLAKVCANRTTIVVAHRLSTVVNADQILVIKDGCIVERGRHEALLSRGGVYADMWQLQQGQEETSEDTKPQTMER

One may read the inhibition as the change of the read-out against control, counted positive when it falls. Consider `CN1CCN(CCCN2c3ccccc3Sc3ccc(Cl)cc32)CC1`, for which the percent of DMSO control GFP in assay [1] is 99.3% (inactive). In addition, the GFP response vs DMSO in assay [2] is 102% (inactive); in assay [4], 113% (inactive). For the same compound, the percent response of DMSO control in assay [3] was 97% (inactive). For the same compound, in assay [5], the GFP response, % of DMSO is 120% (inactive). This compound came in with a double positive events in [6] of 61.4%. Besides, the vesicle binding response in assay [6] is 179% (inactive). In addition, the results for the inhibition in [7], in [11] and in assay [15] were 63.6% (active), 0.77% (inactive) and 7% (inactive), respectively. Further, in assay [8], the superoxide response (% of plate) is 70.1% (inactive). The aptamer binding inhibition in assay [9] was 0% (inactive). The figures for the response in assay [10] and in assay [12] were -15% (inactive) and 1.39% (inactive), respectively. The binding (% of control) in assay [13] is 106% (inactive). The efflux inhibition (fraction of control) in assay [14] is -0.17 (inactive). Moreover, in [16], the differentiation response is 3.88% (inactive).

For the compound `Cc1coc2cc3oc(=O)c(CCC(=O)O)c(C)c3cc12`, the percent of DMSO control GFP in assay [1] is 95.4% (inactive). Besides, the GFP response vs DMSO is 101% (inactive) in [2] and 147% (inactive) in assay [4]. Also, the percent response of DMSO control in assay [3] was 92% (inactive). Also, the GFP response, % of DMSO in [5] is 86.8% (inactive). Further, the double positive events in [6] came to 58.9%. Also, in assay [6], the vesicle binding response is 223% (inactive). In addition, the inhibition in assay [7] is -11.3% (inactive); in assay [11], 20.5% (inactive); in assay [15], 6% (inactive). For the same compound, in assay [8], the superoxide response (% of plate) was 109% (inactive). Further, in assay [9], the aptamer binding inhibition was 1% (inactive). For the same compound, the response is -0.85% (inactive) in assay [10] and -3.3% (inactive) in [12]. The binding (% of control) in assay [13] was 106% (inactive). For the same compound, in [14], the efflux inhibition (fraction of control) was -0.17 (inactive). Besides, in assay [16], the differentiation response is -2.4% (inactive).

Regarding `COC(=O)c1ccc(NC(=O)c2ccccc2SC)cc1`, the percent of DMSO control GFP in assay [1] was 97.8% (inactive). Further, the GFP response vs DMSO is 104% (inactive) in [2] and 106% (inactive) in [4]. Further, in [3], the percent response of DMSO control was 102% (inactive). Also, the GFP response, % of DMSO in [5] is 91.8% (inactive). The compound further yielded a double positive events in [6] of 58.4%. Also, the vesicle binding response in assay [6] is 132% (inactive). Moreover, the inhibition in assay [7] is 1.62% (inactive); in assay [11], 18.8% (inactive); in assay [15] it was 1% (inactive). For the same compound, in [8], the superoxide response (% of plate) was 109% (inactive). Moreover, the aptamer binding inhibition in [9] is 2% (inactive). In addition, the results for the response in assay [10] and in assay [12] were 1.63% (inactive) and -1.67% (inactive), respectively. Besides, the binding (% of control) in [13] was 99% (inactive). Moreover, in assay [14], the efflux inhibition (fraction of control) is -0.26 (inactive). Moreover, the differentiation response in [16] was 5.13% (inactive).

Take `OCCN1CCN(CCCN2c3ccccc3Sc3ccc(C(F)(F)F)cc32)CC1`: the percent of DMSO control GFP in assay [1] was 104% (inactive). The GFP response vs DMSO in assay [2] was 104% (inactive); in [4], 101% (inactive). Moreover, the percent response of DMSO control in assay [3] is 92.5% (inactive). The GFP response, % of DMSO in assay [5] was 115% (inactive). Moreover, the double positive events in [6] worked out at 62.1%. Also, in assay [6], the vesicle binding response was 176% (inactive). In addition, the inhibition in assay [7] was 70.4% (active); in assay [11], 13.1% (inactive); in [15], 11% (inactive). Further, the superoxide response (% of plate) in assay [8] is 90.7% (inactive). Also, the aptamer binding inhibition in [9] was -4% (inactive). The response in [10] is 26.4% (inactive); in assay [12], 0.87% (inactive). Further, the binding (% of control) in [13] is 111% (inactive). Besides, in assay [14], the efflux inhibition (fraction of control) is -0.04 (inactive). Besides, the differentiation response in assay [16] was 0.92% (inactive).

In the case of `CC1(C)CC(=O)c2c(nc3ccccc3c2N)C1`, in [1], the percent of DMSO control GFP was 105% (inactive). Further, the results for the GFP response vs DMSO in [2] and in assay [4] were 90.9% (inactive) and 104% (inactive), respectively. The percent response of DMSO control in assay [3] is 111% (inactive). The GFP response, % of DMSO in assay [5] is 99.2% (inactive). In addition, in assay [6], the double positive events was 62.1%. Also, the vesicle binding response in assay [6] is 259% (inactive). The inhibition was -3.57% (inactive) in [7], -2.7% (inactive) in [11] and 9% (inactive) in assay [15]. The superoxide response (% of plate) in assay [8] is 89.8% (inactive). Besides, the aptamer binding inhibition in assay [9] was 0% (inactive). The results for the response in assay [10] and in assay [12] were -12.4% (inactive) and -3.81% (inactive), respectively. Further, the binding (% of control) in assay [13] was 102% (inactive). Moreover, the efflux inhibition (fraction of control) in [14] was -0.29 (inactive). Also, in [16], the differentiation response was 0.24% (inactive).
